Among all 5,500 compounds or so, about 2,000 (36%) were called active. Another 18% or so got no clear call; they are omitted. Rule as the data show it: active = normalized growth mostly below about 0.91 (no sharp cut-off); inconclusive = no clear call, values can overlap the other calls; inactive = mostly above about 0.92. This is one part of the list.
Assay: chemical genetic growth profiling, strain panel (AID 1159580);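 also: tested at 20 µM; growth read once vehicle control cultures reached saturation at 30 °C; 1 = growth at the plate median or of vehicle wells; lower values mean less growth of the strain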
Conditions: S. cerevisiae deletion strains, growth OD

Measured: normalized growth

C/C(=C\c1ccc(C(=O)O)cc1)c1ccc2c(c1)C(C)(C)CCC2(C)C
inactive: locus YAL040C, strain CLN3, hits give low values 1.04 | locus YCL061C, strain MRC1 (second series), hits give low values 1.02 | locus YDR150W, strain NUM1, hits give low values 1.01 | locus YDR363W, strain ESC2, hits give low values 1.02 | locus YER002W, strain NOP16, hits give low values 1 | locus YJR075W, strain HOC1, hits give low values 1.01 | locus YMR263W, strain SAP30, hits give low values 1.01 | locus YMR307W, strain GAS1, hits give low values 1.02 | locus YNL128W, strain TEP1, hits give low values 0.994 | locus YNL175C, strain NOP13, hits give low values 0.994 | locus YNL197C, strain WHI3, hits give low values 0.965 | locus YNL224C, strain SQS1, hits give low values 1 | locus YNL322C, strain KRE1, hits give low values 1.03 | locus YOR083W, strain WHI5 (second series), hits give low values 1.01 | locus YPL241C, strain CIN2, hits give low values 1.01
